PubChem BioAssay (Tox21)
Results filed as inconclusive are left out. Values without a mark were called inactive. Active and inactive are the calls of the source. Calls come from the whole dose curve; as a rule, active = well fitted inhibition curve with a large enough effect in the signal ratio in the repeat runs (not every such curve was filed as active); inconclusive = weak or mixed curves, or effect the other way; inactive = no such curve, though single readings can be large or run the other way; the % refers to the signal ratio.

Each compound was assayed against Bile acid receptor (Homo sapiens) (UniProt Q96RI1) (assay: qHTS assay to identify small molecule antagonists of the farnesoid-X-receptor (FXR) signaling pathway (AID 743217)). Details: HEK293T FXR-UAS-bla, beta-lactamase ratio, CDCA-stimulated, 16 h; series mostly up to 62.6 µM.
Bile acid receptor (Homo sapiens), sequence (Q96RI1 whole entry, looked up): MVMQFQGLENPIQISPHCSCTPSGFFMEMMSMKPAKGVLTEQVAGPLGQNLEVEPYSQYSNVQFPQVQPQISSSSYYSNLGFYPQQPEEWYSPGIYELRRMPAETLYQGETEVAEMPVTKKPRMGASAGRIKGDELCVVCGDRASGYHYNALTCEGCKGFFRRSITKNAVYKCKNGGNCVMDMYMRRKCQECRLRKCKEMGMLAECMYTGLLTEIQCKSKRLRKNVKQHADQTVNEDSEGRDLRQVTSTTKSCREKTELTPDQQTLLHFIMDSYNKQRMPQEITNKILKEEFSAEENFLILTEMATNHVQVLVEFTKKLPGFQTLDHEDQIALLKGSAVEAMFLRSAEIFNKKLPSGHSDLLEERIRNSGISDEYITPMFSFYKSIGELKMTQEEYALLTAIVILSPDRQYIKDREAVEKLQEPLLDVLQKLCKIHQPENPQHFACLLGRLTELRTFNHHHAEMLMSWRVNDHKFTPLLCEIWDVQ
Excerpt: U.S. Tox21 Program National Center for Advancing Translational Sciences [NCATS] NIH Chemical Genomics Center [NCGC] U.S. Environmental Protection Agency [EPA] National Institutes of Environmental Health Sciences [NIEHS] National Toxicology Program [NTP] U.S. Food and Drug Administration [FDA] Tox21 Assay Overview: The farnesoid-X-receptor (FXR), a nuclear hormone receptor, is highly expressed in liver, intestine, kidney and adrenal cortex. Natural ligands of FXR are the bile acids (Cholic acid, Chenodeoxy cholic acid etc). FXR is an important regulator of diverse metabolic pathways, including the bile acid homeostasis, lipid and glucose metabolisms. FXR regulates the expression of target genes by binding either as a monomer or as a heterodimer with the retinoid X receptor (RXR). Numerous studies have reported that FXR exerts protective function during cholestasis, diabetes, liver regeneration, and cancer. To identify compounds that inhibit FXR signaling, GeneBLAzer FXR-UAS-bla HEK 293T cell line (Invitrogen, Carlsbad, CA) containing a beta-lactamase reporter gene under the control of a UAS response element was used to screen the Tox21 10K compound library.
Tox21 Assay Protocol Summary: FXR-bla cells were dispensed at 5000 cells/5uL/well in 1536-well black wall/clear bottom plates using a Multidrop Combi (Thermo Fisher Scientific, Waltham, MA) dispenser. After the assay plates were incubated at 37C and 5% CO2 for 5 h, 23 nL of compounds dissolved in DMSO, positive controls or DMSO only was transferred to the assay plate by a Pintool station (Kalypsys, San Diego, CA), followed by addition of 1 uL Chenodeoxycholic acid (50 uM, final concentration in the wells). The assay plates were incubated at 37C for 16 h. After 1 uL of LiveBLAzerTM B/G FRET substrate was added using a Bioraptr Flying Reagent Dispenser (FRD) workstation (Beckman Coulter, Indianapolis, IN), the plates were incubated at room temperature for 2 h, and fluorescence intensity was measured by an Envision plate reader (PerkinElmer, Shelton, CT).
% is set by controls: 0 for no effect and ±100 for the full control effect.

| SMILES | outcome | activity change, negative = inhibition |
| --- | --- | --- |
| CC(C)CNCC(C)C | inactive | – |
| COCCCOCCCOC | inactive | – |
| N[C@@H](C(=O)N[C@@H]1C(=O)N2C(C(=O)O)=C(Cl)CS[C@H]12)c1ccccc1 | – | -0.0054% [at 13.2 µM] |
| Nc1c[n+](N2CCOCC2)no1 | inactive | – |
| NCCCNCCSP(=O)(O)O | – | 5.47% [at 13.2 µM] |
| CO/N=C(/C(=O)N[C@@H]1C(=O)N2C(C(=O)OCOC(=O)C(C)(C)C)=C(C)CS[C@H]12)c1csc(N)n1 | inactive | – |
| CCO/C([O-])=N/c1c[n+](N2CCOCC2)no1 | inactive | – |
| CCOC(=O)CCC(C)=O | inactive | – |
| COc1ccc2c(c1)CCCC2=O | inactive | – |
| C=COCC1CCC(CO)CC1 (stereo not given) | inactive | – |
| COC(=O)c1cc(C(=O)OC)cc(S(=O)(=O)O)c1 | inactive | – |
| O=C(O)Cc1ccc(CCNS(=O)(=O)c2ccc(Cl)cc2)cc1 | inactive | – |
| Cc1cc2c(cc1S(N)(=O)=O)S(=O)(=O)CCC2 | inactive | – |
| CCn1ccnc1CC1COc2ccccc2O1 (stereo not given) | inactive | – |
| CC(=O)N(CC(O)CO)c1c(I)c(C(=O)NCCO)c(I)c(C(=O)NCC(O)CO)c1I (stereo not given) | inactive | – |
| CCCCCCCCCCCCCCCCC | inactive | – |
| CN1CC(=O)NC1=N | inactive | – |
| CN1CCCC1 | inactive | – |
| COC(=O)NN | inactive | – |
| C[N+](C)(C)CCCCCC[N+](C)(C)C | inactive | – |

| SMILES | outcome | activity change, negative = inhibition |
| --- | --- | --- |
| O=C1CCCC(=O)C1 | inactive | – |
| C[C@H]1C[C@@H](O)CC(C)(C)C1 | inactive | – |
| CCN(CC)CCOCCOC(=O)C1(c2ccccc2)CCCC1 | inactive | – |
| C=C[Si](OC(=C)C)(OC(=C)C)OC(=C)C | inactive | – |
| C1OCOCO1 | inactive | – |
| CC(=O)CC(C)C | inactive | – |
| COC(=O)c1c(Cl)c(Cl)c(C(=O)OC)c(Cl)c1Cl | inactive | – |
| COC(C)(C)CCCC(C)CC=O (stereo not given) | inactive | – |
| CCO[Si](CCC1CCC2OC2C1)(OCC)OCC (stereo not given) | inactive | – |
| CC(NC(CCc1ccccc1)C(=O)O)C(=O)N1C(=O)N(C)CC1C(=O)O (stereo not given) | inactive | – |
| Cc1c(O)cccc1O | inactive | – |
| O=C(O)CNC(=O)c1ccc([N+](=O)[O-])cc1 | inactive | – |
| c1ccc(CC2=NCCN2)cc1 | inactive | – |
| O=C1CC2CC1C1CCCC21 (stereo not given) | inactive | – |
| CCOc1ccc(C(=O)OCCN(CC)CC)cc1 | inactive | – |
| COc1c(N2C[C@@H]3CCCN[C@@H]3C2)c(F)cc2c(=O)c(C(=O)O)cn(C3CC3)c12 | inactive | – |
| Cc1ccc(C#N)cc1 | inactive | – |
| CC[N+](C)(C)c1cccc(O)c1 | inactive | – |
| NC(=O)c1cn(Cc2c(F)cccc2F)nn1 | inactive | – |
| O=C(CCCN1CCC(O)(c2cccc(C(F)(F)F)c2)CC1)c1ccc(F)cc1 | inactive | – |
